Values joined by “and” are separate entries in the source; they are usually repeats but may differ in a detail not shown here. Equal entries are not always repeated. Some structures have more than one record in an assay (separate samples or runs), and their calls can disagree. Active and inactive are the calls of the source. Rule for the calls: active = hit-call score of the fitted dose curve at least 0.9, where 1 is the maximum; inactive = score below 0.9.
read-out: Interleukin-8 (IL8), CXCL8 (gene 3576); test: BSK_IMphg_IL8: BioMAP Diversity Plus: IMphg Assay for Interleukin-8 (IL8) Biomarker Activity (AID 2284277); settings: primary human endothelial cells with macrophages
Description: BSK_IMphg is a cell-based, multiplexed-readout assay that uses venular endothelial cells and macrophages, a human vascular primary cell, with measurements taken at 24 hours after chemical dosing in a microplate: 96-well plate.BSK_IMphg_IL8 is an assay component measured in the BSK_IMphg assay. It measures IL-8 antibody related to regulation of gene expression using ELISA technology.Data from the assay component BSK_IMphg_IL8 was analyzed at the endpoint, BSK_IMphg_IL8, in the positive analysis fitting direction relative to DMSO as the negative control and baseline of activity. Using a type of binding reporter, gain or loss-of-signal activity can be used to understand protein changes. To generalize the intended target to other relatable targets, this assay endpoint is annotated to the 'cytokine' intended target family, where the subfamily is 'interleukins'.
The levels of cell surface (or secreted, indicated by the prefix "s") biomarker endpoints were measured by ELISA. Overt cytotoxicity to cells in confluent adherent cultures (all systems other than the BT system) was assessed by measuring total protein levels using sulforhodamine B (SRB) staining in parallel cultures at the time of biomarker measurements, indicated as SRB endpoints. For proliferation assays for adherent cell types, individual cell types are cultured at sub-confluence and relative cell numbers quantified by SRB staining at time points optimized for each system (48 h: 3C and CASM3C systems; 72 h: BT and HDF3CGF systems; 96 h: SAg system). SRB was performed by staining cells with 0.1% SRB after fixation with 10% TCA and reading wells at 560 nm.Viability and proliferation of PBMC (T cells) was quantified by Alamar Blue reduction for the SAg and BT systems. For PBMC viability (referred to as PBMC Cytotoxicity within the assay endpoint names), cells were plated (75,000/well in a 96-well plate) and then chemical samples added for 1 h before addition of activators, SEB and TSST-1 (20 ng/mL final concentration each). Cells were incubated for 90 h. Then, Alamar Blue (20 uL/well) (Invitrogen, Cat DAL1100) was added for 6 h, and the plates were read with a fluorescence microplate reader at 546/580 nm (excitation/emission). For PBMC proliferation, cells were plated and activated as above but incubated for only 16 h prior to addition of Alamar Blue. Plates were read after 6 h.

Row | SMILES | outcome | AC50
1 | C=C(C)C(=O)OCCC(F)(F)C(F)(F)C(F)(F)C(F)(F)C(F)(F)C(F)(F)F | inactive | –
2 | OCCC(F)(F)C(F)(F)C(F)(F)C(F)(F)C(F)(F)C(F)(F)F | inactive | –
3 | NCC(F)(F)C(F)(F)C(F)(F)C(F)(F)C(F)(F)C(F)(F)C(F)(F)F | inactive | –
4 | FC(F)(I)C(F)(F)C(F)(F)C(F)(F)C(F)(F)C(F)(F)I | inactive | 47.1 µM (active) [middle of 4 runs]
5 | OCCC(F)(F)C(F)(F)C(F)(F)C(F)(F)C(F)(F)C(F)(F)C(F)(F)C(F)(F)F | – | 30 µM (active) and 44.7 µM (active)
6 | C[C@@H]1C[C@H]2[C@@H]3CCC4=CC(=O)C=C[C@]4(C)[C@@]3(F)[C@@H](O)C[C@]2(C)[C@@]1(O)C(=O)COP(=O)(O)O | – | 309 nM (active) and 884 nM (active)

read-out: Intercellular Adhesion Molecule 1 (ICAM1), ICAM1 (gene 3383); test: BSK_BE3C_ICAM1: BioMAP Diversity Plus: BE3C Assay for Intercellular Adhesion Molecule 1 (ICAM1) Biomarker Activity (AID 2284278); settings: primary human bronchial epithelial cells
How it was run: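 Human primary bronchial epithelial cultures; compound added; 24 h incubation; cell-surface ICAM-1 measured by ELISA; signal increase fitted relative to DMSO negative control.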

Row | SMILES | outcome | AC50
7 | C=C(C)C(=O)OCCC(F)(F)C(F)(F)C(F)(F)C(F)(F)C(F)(F)C(F)(F)F | inactive | –
8 | OCCC(F)(F)C(F)(F)C(F)(F)C(F)(F)C(F)(F)C(F)(F)F | inactive | –
9 | NCC(F)(F)C(F)(F)C(F)(F)C(F)(F)C(F)(F)C(F)(F)C(F)(F)F | inactive | –
10 | FC(F)(I)C(F)(F)C(F)(F)C(F)(F)C(F)(F)C(F)(F)I | – | 32.3 µM (active) [middle of 5 runs]
11 | OCCC(F)(F)C(F)(F)C(F)(F)C(F)(F)C(F)(F)C(F)(F)C(F)(F)C(F)(F)F | – | 22.2 µM (active) and 46.7 µM (active)
12 | C[C@@H]1C[C@H]2[C@@H]3CCC4=CC(=O)C=C[C@]4(C)[C@@]3(F)[C@@H](O)C[C@]2(C)[C@@]1(O)C(=O)COP(=O)(O)O | inactive | –

read-out: Interferon-inducible T-cell alpha chemoattractant (ITAC), CXCL11 (gene 6373); test: BSK_BE3C_ITAC: BioMAP Diversity Plus: BE3C Assay for Interferon-inducible T-cell alpha chemoattractant (ITAC) Biomarker Activity (AID 2284279); settings: primary human bronchial epithelial cells
How it was run: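 ELISA read-out of I-TAC after 24 h chemical dosing of human lung primary bronchial epithelial cells; gain-of-signal fit vs DMSO baseline. Parallel SRB total-protein staining (0.1% SRB, 10% TCA fixation, 560 nm) assessed cytotoxicity.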

Row | SMILES | outcome | AC50
13 | C=C(C)C(=O)OCCC(F)(F)C(F)(F)C(F)(F)C(F)(F)C(F)(F)C(F)(F)F | inactive | –
14 | OCCC(F)(F)C(F)(F)C(F)(F)C(F)(F)C(F)(F)C(F)(F)F | inactive | –
15 | NCC(F)(F)C(F)(F)C(F)(F)C(F)(F)C(F)(F)C(F)(F)C(F)(F)F | inactive | –
16 | FC(F)(I)C(F)(F)C(F)(F)C(F)(F)C(F)(F)C(F)(F)I | – | 20.4 µM (active) [middle of 5 runs]
17 | OCCC(F)(F)C(F)(F)C(F)(F)C(F)(F)C(F)(F)C(F)(F)C(F)(F)C(F)(F)F | – | 23.5 µM (active) and 18.4 µM (active)
18 | C[C@@H]1C[C@H]2[C@@H]3CCC4=CC(=O)C=C[C@]4(C)[C@@]3(F)[C@@H](O)C[C@]2(C)[C@@]1(O)C(=O)COP(=O)(O)O | inactive | –

read-out: Interleukin-8 (IL8), CXCL8 (gene 3576); test: BSK_BE3C_IL8: BioMAP Diversity Plus: BE3C Assay for Interleukin-8 (IL8) Biomarker Activity (AID 2284280); settings: primary human bronchial epithelial cells
How it was run: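 IL-8 signal gain, normalised to DMSO vehicle, was scored after a 24 h chemical exposure of primary human bronchial epithelial cells, with detection by ELISA.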

Row | SMILES | outcome | AC50
19 | C=C(C)C(=O)OCCC(F)(F)C(F)(F)C(F)(F)C(F)(F)C(F)(F)C(F)(F)F | inactive | –
20 | OCCC(F)(F)C(F)(F)C(F)(F)C(F)(F)C(F)(F)C(F)(F)F | inactive | –
21 | NCC(F)(F)C(F)(F)C(F)(F)C(F)(F)C(F)(F)C(F)(F)C(F)(F)F | inactive | –
22 | FC(F)(I)C(F)(F)C(F)(F)C(F)(F)C(F)(F)C(F)(F)I | – | 19.6 µM (active) [middle of 5 runs]
23 | OCCC(F)(F)C(F)(F)C(F)(F)C(F)(F)C(F)(F)C(F)(F)C(F)(F)C(F)(F)F | – | 12.3 µM (active) and 13.3 µM (active)
24 | C[C@@H]1C[C@H]2[C@@H]3CCC4=CC(=O)C=C[C@]4(C)[C@@]3(F)[C@@H](O)C[C@]2(C)[C@@]1(O)C(=O)COP(=O)(O)O | – | 1.6 µM (active) and 182 nM (active)

read-out: Epidermal growth factor receptor (EGFR), EGFR (gene 1956); test: BSK_BE3C_EGFR: BioMAP Diversity Plus: BE3C Assay for Epidermal growth factor receptor (EGFR) Biomarker Activity (AID 2284281); settings: primary human bronchial epithelial cells
How it was run: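 Compound is added to human bronchial epithelial cells, cells incubate 24 h, then EGFR is detected by ELISA. Values reflect positive-direction fitting relative to DMSO.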

Row | SMILES | outcome | AC50
25 | C=C(C)C(=O)OCCC(F)(F)C(F)(F)C(F)(F)C(F)(F)C(F)(F)C(F)(F)F | inactive | –
26 | OCCC(F)(F)C(F)(F)C(F)(F)C(F)(F)C(F)(F)C(F)(F)F | inactive | –
27 | NCC(F)(F)C(F)(F)C(F)(F)C(F)(F)C(F)(F)C(F)(F)C(F)(F)F | inactive | –
28 | OCCC(F)(F)C(F)(F)C(F)(F)C(F)(F)C(F)(F)C(F)(F)C(F)(F)C(F)(F)F | inactive | 21.8 µM (active)
29 | C[C@@H]1C[C@H]2[C@@H]3CCC4=CC(=O)C=C[C@]4(C)[C@@]3(F)[C@@H](O)C[C@]2(C)[C@@]1(O)C(=O)COP(=O)(O)O | inactive | –

read-out: KRT18 (gene 3875); test: BSK_BE3C_Keratin818: BioMAP Diversity Plus: BE3C Assay for Keratin 818 Biomarker Activity (AID 2284282); settings: primary human bronchial epithelial cells
How it was run: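 Chemicals are added to human lung bronchial epithelial primary cells (BE3C system) and incubated 24 h. Keratin 8/18 is then measured by ELISA, with parallel SRB total-protein staining gauging overt cytotoxicity.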

Row | SMILES | AC50 | outcome
30 | C=C(C)C(=O)OCCC(F)(F)C(F)(F)C(F)(F)C(F)(F)C(F)(F)C(F)(F)F | 2.19 µM (active) | inactive
31 | OCCC(F)(F)C(F)(F)C(F)(F)C(F)(F)C(F)(F)C(F)(F)F | – | inactive
32 | NCC(F)(F)C(F)(F)C(F)(F)C(F)(F)C(F)(F)C(F)(F)C(F)(F)F | – | inactive
33 | OCCC(F)(F)C(F)(F)C(F)(F)C(F)(F)C(F)(F)C(F)(F)C(F)(F)C(F)(F)F | 24.7 µM (active) and 16.8 µM (active) | –
34 | C[C@@H]1C[C@H]2[C@@H]3CCC4=CC(=O)C=C[C@]4(C)[C@@]3(F)[C@@H](O)C[C@]2(C)[C@@]1(O)C(=O)COP(=O)(O)O | – | inactive

read-out: Matrix Metallopeptidase 9 (MMP9), MMP9 (gene 4318); test: BSK_BE3C_MMP9: BioMAP Diversity Plus: BE3C Assay for Matrix Metallopeptidase 9 (MMP9) Biomarker Activity (AID 2284283); settings: primary human bronchial epithelial cells
How it was run: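 Human primary bronchial epithelial cells in the BE3C system were dosed with compound for 24 h. MMP-9 was measured by ELISA, and the positive-direction response was fitted relative to DMSO as baseline. Parallel SRB staining gauged cytotoxicity.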

Row | SMILES | outcome | AC50
35 | C=C(C)C(=O)OCCC(F)(F)C(F)(F)C(F)(F)C(F)(F)C(F)(F)C(F)(F)F | inactive | –
36 | OCCC(F)(F)C(F)(F)C(F)(F)C(F)(F)C(F)(F)C(F)(F)F | inactive | –
37 | NCC(F)(F)C(F)(F)C(F)(F)C(F)(F)C(F)(F)C(F)(F)C(F)(F)F | inactive | –
38 | OCCC(F)(F)C(F)(F)C(F)(F)C(F)(F)C(F)(F)C(F)(F)C(F)(F)C(F)(F)F | – | 14.2 µM (active) and 30 µM (active)
39 | C[C@@H]1C[C@H]2[C@@H]3CCC4=CC(=O)C=C[C@]4(C)[C@@]3(F)[C@@H](O)C[C@]2(C)[C@@]1(O)C(=O)COP(=O)(O)O | inactive | –

Reference: PubChem BioAssay (EPA / NIEHS)
